Inconclusive results are not listed. The source made the active and inactive calls. The calls were made as follows: active = hit-call score of the fitted dose curve at least 0.9, where 1 is the maximum; inconclusive = response in the unintended direction; inactive = score below 0.9.
Each molecule was assayed against Ratio of Nucleoli Translocation and Cytoplasm, AR (gene 367) (UniProt P10275) (assay: UPITT_HCI_U2OS_AR_TIF2_Nucleoli_Cytoplasm_Ratio_Agonist: University of Pittsburgh U2OS Androgen Receptor-Transcriptional Intermediary Factor 2 (AR-TIF2) Agonism High Content Imaging Assay for Ratio of Nucleoli Translocation and Cytoplasm (AID 2284000);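 also: hits raise the red nucleolar to cytoplasm ratio above vehicle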).
Ratio of Nucleoli Translocation and Cytoplasm, AR (gene 367), sequence (P10275 whole entry, looked up, the tested form may be a part): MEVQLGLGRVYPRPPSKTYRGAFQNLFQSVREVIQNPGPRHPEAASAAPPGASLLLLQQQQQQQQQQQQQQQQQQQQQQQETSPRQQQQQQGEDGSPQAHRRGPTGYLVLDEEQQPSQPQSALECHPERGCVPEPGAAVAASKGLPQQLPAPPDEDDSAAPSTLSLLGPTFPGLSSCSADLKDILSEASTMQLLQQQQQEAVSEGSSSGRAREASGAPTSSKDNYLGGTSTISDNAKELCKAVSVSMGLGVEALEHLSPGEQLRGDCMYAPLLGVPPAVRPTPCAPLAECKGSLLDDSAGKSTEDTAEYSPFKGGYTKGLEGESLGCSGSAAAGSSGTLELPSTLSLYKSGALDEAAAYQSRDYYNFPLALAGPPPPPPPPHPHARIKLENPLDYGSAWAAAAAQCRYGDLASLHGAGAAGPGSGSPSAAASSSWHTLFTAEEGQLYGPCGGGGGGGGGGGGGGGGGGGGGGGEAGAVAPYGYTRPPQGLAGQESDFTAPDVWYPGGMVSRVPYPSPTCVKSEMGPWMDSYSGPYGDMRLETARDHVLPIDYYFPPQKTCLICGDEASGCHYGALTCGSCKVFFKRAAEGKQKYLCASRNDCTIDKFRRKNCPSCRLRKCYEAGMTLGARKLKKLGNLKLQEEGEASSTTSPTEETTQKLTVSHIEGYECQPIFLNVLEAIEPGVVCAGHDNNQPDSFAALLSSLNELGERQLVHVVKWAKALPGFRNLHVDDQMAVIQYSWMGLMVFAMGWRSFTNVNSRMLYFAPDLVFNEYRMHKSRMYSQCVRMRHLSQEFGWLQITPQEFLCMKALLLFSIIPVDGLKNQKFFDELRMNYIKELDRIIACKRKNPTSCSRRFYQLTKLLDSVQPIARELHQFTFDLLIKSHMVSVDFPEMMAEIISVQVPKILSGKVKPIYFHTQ
Description: UPITT_AR_TIF2_PPIB is a cell-based, high-content imaging assay that uses U2OS, a human osteosarcoma cell line, expressing a human androgen receptor fused to red fluorescent protein and the coactivator TIF2 fused to green fluorescent protein. UPITT_HCI_U2OS_AR_TIF2_Nucleoli_Cytoplasm_Ratio_Agonist is one of four assay components measured from the UPITT_AR_TIF2_PPIB assay. It is designed to make measurements of the ratio of red fluorescence localized in the nucleolar region of the cell nucleus to red fluorescence localized in the cytoplasm as detected with high-content fluorescent imaging.Data from the assay component UPITT_HCI_U2OS_AR_TIF2_Nucleoli_Cytoplasm_Ratio_Agonist was analyzed into 1 assay endpoint. This assay endpoint, UPITT_HCI_U2OS_AR_TIF2_Nucleoli_Cytoplasm_Ratio_Agonist, was analyzed in the positive analysis fitting direction relative to DMSO as the baseline of activity. Using a type of binding reporter, measures of receptor for gain-of-signal activity can be used to understand the binding at the pathway-level as it relates to the gene AR.
Daughter plates containing 2 uL of 10 mM compounds in DMSO were prepared and replicated from the 384-well Library of Pharmacologically Active Compounds (LOPAC) master plates using the Bravo outfitted with a 384-well transfer head. Aluminum adhesive plate seals were applied with an Abgene Seal-IT 100 (Rochester, NY) plate sealer, and the plates were stored at -20 C in a Matrical MatriMinistore (Spokane, WA) automated compound storage and retrieval system. For screening, LOPAC daughter plates were withdrawn from -20C storage, thawed to ambient temperature, centrifuged 1-2 min at 50 g, and the plate seals were removed before the transfer of 98 uL of serum-free tissue culture medium (SFM) into wells using the BioTek Microflo liquid handler (BioTek, Winooski, VT) to generate a 200 uM intermediate stock concentration of library compounds (2.0% DMSO). The diluted compounds were mixed by repeated aspiration and dispensation using a 384-well P30 dispensing head on the Evolution P3 (EP3) liquid handling platform (PerkinElmer, Waltham, MA) and then 5 uL of diluted compounds was transferred to the wells of assay plates. In the LOPAC screen, compounds were individually tested at a final concentration of 20 uM (0.2% DMSO). After the diluted compounds had been transferred from the daughter plates to the primary HCS assay plates, aluminum adhesive plate seals were applied and the diluted daughter plates were stored frozen at -20C. To confirm active compounds identified in the primary screen, we withdrew the LOPAC daughter plates containing the 200 uM intermediate concentration of library compounds (2.0% DMSO) from -20C storage, thawed them to ambient temperature, centrifuged them for 1-2 min at 50 g, and removed the plate seals. A work list was generated to direct the Multiprobe Janus liquid handling platform (PerkinElmer) to cherry pick 75 uL from the wells of the diluted daughter plates that were flagged active in the primary screen and to reformat these into a 384-well plate hit confirmation daughter plate. Five microliters of primary HCS active compounds was then transferred into triplicate wells of assay plates using a 384-well P30 dispensing head on the Evolution P3 (EP3) liquid handling platform (PerkinElmer). […] Daughter plates containing 2 uL of the serially diluted compounds in DMSO were prepared and replicated from the 384-well serial dilution master plates using the Bravo outfitted with a 384-well transfer head. Aluminum adhesive plate seals were applied and plates were stored at -20C. For testing in the bioassays, daughter plates were withdrawn from -20C storage, thawed to ambient temperature, centrifuged for 1-2 min at 50 g, and the plate seals were removed before the transfer of 38 uL of SFM into wells using the BioTek Microflo liquid handler (BioTek) to generate an intermediate stock concentration of library compounds ranging from 1.95 to 500 uM (5.0% DMSO). […]

SMILES	outcome	AC50
COP(=S)(OC)Oc1cc(Cl)c(Cl)cc1Cl	inactive	–
CC(C)(c1ccc(OCC2CO2)cc1)c1ccc(OCC2CO2)cc1 (configuration not stated)	inactive	–
CC(C)CCCCCCOC(=O)c1ccccc1C(=O)OCCCCCCC(C)C	inactive	–
C[C@H]1O[C@@H](O[C@H]2[C@@H](O)C[C@H](O[C@H]3[C@@H](O)C[C@H](O[C@H]4CC[C@@]5(C)[C@H](CC[C@@H]6[C@@H]5CC[C@]5(C)[C@@H](C7=CC(=O)OC7)CC[C@]65O)C4)O[C@@H]3C)O[C@@H]2C)C[C@H](O)[C@@H]1O	inactive	–
CCC(=O)C(CC(C)N(C)C)(c1ccccc1)c1ccccc1 (configuration not stated)	inactive	–
c1cc[c]([Hg][c]2ccccc2)cc1	inactive	–
CC(C)c1cccc(C(C)C)c1O	inactive	–
Cl/C=C\C[N+]12CN3CN(CN(C3)C1)C2	inactive	–
Cc1ccc2ccccc2c1C	inactive	–
CCOP(=S)(OCC)Oc1nc(Cl)c(Cl)cc1Cl	inactive	–
CC(=O)[O][Hg][c]1ccccc1	inactive	–
COP(=O)(OC)O/C(=C\Cl)c1cc(Cl)c(Cl)cc1Cl	–	50 µM (active)
COP(=S)(OC)Oc1ccc(Sc2ccc(OP(=S)(OC)OC)cc2)cc1	inactive	–
C=CCc1ccc(OC)cc1	inactive	–
C[C@H]1CCCC(=O)CCC/C=C/c2cc(O)cc(O)c2C(=O)O1	–	84.8 µM (active)
Clc1ccc(COC(Cn2ccnc2)c2ccc(Cl)cc2Cl)cc1 (configuration not stated)	–	74.4 µM (active)
CN(CCCC(=O)c1cccnc1)N=O	inactive	–
CC12CC1(C)C(=O)N(c1cc(Cl)cc(Cl)c1)C2=O (configuration not stated)	inactive	–
CCSC(C)CC1CC(=O)C(C(CC)=NOC/C=C/Cl)=C(O)C1 (configuration not stated)	inactive	–
O=C1C2(Cl)C3(Cl)C4(Cl)C(Cl)(Cl)C5(Cl)C3(Cl)C1(Cl)C5(Cl)C24Cl (configuration not stated)	–	13.1 µM (active)
Cc1ccccc1C(=O)Nc1cccc(OC(C)C)c1	inactive	–
O=[N+]([O-])c1ccc(O)c([N+](=O)[O-])c1	inactive	–

From PubChem BioAssay (EPA / NIEHS)
